In the library only some 4.5% were active in any assay of this set; here they are far more common.
GAA850 FXN act: increases GAA850 frataxin promoter reporter activity; HEK293 lucGAA850 FXN promoter luciferase reporter, 24 h; percent of 10 µM SAHA response; activation, % at 6 µM; 0.56% of 360,000 active;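 active = activation above the average of all compounds screened plus 3 SD, cutoff fixed separately per campaign, cut at about 7.5% in these data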
hcDAF-12 act: activates DAF-12 receptor from parasite H. contortus; HEK293 hcDAF-12 lit1-tk-luc reporter, luminescence; 0% DMSO, 100% Δ7-dafachronic acid; activation, % at 6.8 µM; 1.4% of 370,000 active; AID 652067;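 active = activation above the mean of all tested compounds plus 3 SD, cut at about 5.5% in these data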
DAX1 inh-1: blocks DAX1 repression of SF-1 activated StAR promoter; 1.1% of 370,000 active; AID 652010; HEK293T StAR-luciferase reporter, SF-1/DAX-1 repression relief; inhibition, % at 6.8 µM;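 active = inhibition above the mean over all tested compounds plus 3 SD, cut at about 3.6% in these data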;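 also: higher inhibition means more luminescence from relief of DAX-1 repression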
DAX1 inh-2: inhibitors of human orphan nuclear receptor DAX1 (NR0B1). HEK293 Gal4-DAX1 luciferase reporter, luminescence. inhibition, % at 6.75 µM. 0.99% of 340,000 active. AID 504766;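 active = inhibition above the mean over all tested compounds plus 3 SD, cut at about 4.2% in these data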;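 also: inhibition shows as a rise in luminescence from relieved DAX1 repression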
Target sequence (P51843 207-470 limits assumed): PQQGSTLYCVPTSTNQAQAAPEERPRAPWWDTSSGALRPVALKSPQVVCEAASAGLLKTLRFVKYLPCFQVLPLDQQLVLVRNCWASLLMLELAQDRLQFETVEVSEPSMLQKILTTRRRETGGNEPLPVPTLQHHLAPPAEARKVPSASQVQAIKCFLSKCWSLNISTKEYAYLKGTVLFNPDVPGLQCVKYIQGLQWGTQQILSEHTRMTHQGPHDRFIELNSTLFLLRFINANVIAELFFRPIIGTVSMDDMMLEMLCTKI
hgDAF-12 ag: hgDAF-12 agonism, primary luciferase screen; activation, % at 6.8 µM; HEK293 GAL4-hgDAF12 UAS-luciferase reporter, agonist luminescence; normalized to butyrate control; AID 687014; 1.8% of 370,000 active;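 active = activation above a cutoff set at the mean of all screened compounds plus 3 SD, cut at about 10% in these data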
ssDAF-12 act: activates DAF-12 receptor from parasite S. stercoralis. HEK293 ssDAF-12/GRIP1 lit1-tk-luc reporter, luminescence; % of 3 µM dafachronic acid response. activation, % at 6.8 µM. 1% of 370,000 active;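 active = activation above the mean over all tested compounds plus 3 SD, cut at about 0.9% in these data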
A number is an active result; i = inactive; nt = no result given.

SMILES	GAA850 FXN act	hcDAF-12 act	DAX1 inh-1	DAX1 inh-2	hgDAF-12 ag	ssDAF-12 act
CCCC#C/C(CCC)=C1\c2ccccc2C(=O)N1c1ccccc1	nt	i	i	nt	i	i
COc1ccccc1NC(=O)Cc1cccc2ccccc12	i	i	i	i	i	i
CCn1c(-c2ccc(N(C)C)cc2)nc2ccccc21	i	i	i	i	i	i
COC(=O)CN1C(=O)C(O)(CC(=O)c2ccc(Br)cc2)c2ccccc21 (stereo unspecified)	i	i	i	i	i	i
Cn1cc(Br)c(C(=O)Nc2nccs2)n1	i	5.6	i	i	i	i
COc1cccc(/C=N/NC(=O)c2c(C)nc3ccc(Br)cn23)c1	i	i	i	6.4	i	i
CCOc1ccccc1/C=N/Nc1ccc(Cl)nn1	i	i	i	i	i	1.0
CCOc1ccc(N(CC(=O)Nc2c(C)n(C)n(-c3ccccc3)c2=O)S(=O)(=O)c2cccs2)cc1	nt	i	i	nt	i	i
COc1cccc(CNC(=O)[C@H]2CCCN2C(=O)[C@H]2CCCN2C(=O)c2cccc(OC)c2)c1	nt	i	i	nt	i	i
O=C(NC1CCCCN(Cc2ccc(Cl)cc2)C1=O)c1ccc(Cl)cc1Cl (stereo unspecified)	nt	i	i	nt	i	i
Nc1nc(=O)n(C2CC(O)C(CO)O2)cc1Cl (stereo unspecified)	nt	i	i	nt	i	3.1
CCN(CC)CCN1C(=O)C(=O)/C(=C(/O)c2ccc(OC)cc2)C1c1ccco1 (stereo unspecified)	i	i	i	i	i	i
COc1ccc(CN2CN3Cc4ccc(C)cc4C3CS2(=O)=O)cc1 (stereo unspecified)	nt	i	i	nt	i	i
Cn1ncc(Cl)c1C(=O)Nc1nnc(C2CC2)s1	i	i	i	i	i	i
Nc1[nH]c(C(=O)c2ccccc2)c(-c2ccccn2)c1C(=O)c1c[nH]c2ccccc12	nt	i	i	nt	i	1.3
CC1CCCCN1CCNC(=O)CC1Oc2ccccc2NC1=O (stereo unspecified)	i	i	i	4.6	i	3.2
O=C(C1CCCN1S(=O)(=O)c1cccc2ccccc12)N1CCN(c2ccccc2)CC1 (stereo unspecified)	nt	i	i	nt	i	2.5
CC1=NN(C(N)=S)C(=O)C1N=Nc1ccc(Cl)cc1 (stereo unspecified)	i	i	i	i	11.3	i
CCOC(=O)C1CCN(C(=O)c2cc3c(=O)n4ccccc4nc3s2)CC1	i	6.4	i	i	i	i
Nc1c(-c2ccc(Cl)cc2)cnc2c(-c3ccc(F)cc3)cnn12	i	i	i	5.0	13.1	i
C/C(=N\OCc1ccc(C#N)cc1)c1ccccc1	i	i	i	i	11	i
CCOc1ccc2nc(NC(=O)c3ccccn3)sc2c1	i	i	i	i	i	i
O=C(CNC(=O)c1ccc(Br)cc1)c1ccccc1	i	i	i	i	13	i
OC(c1ccccc1)(c1ccccc1)C1CCN(CCCNc2cccc(OC(F)(F)F)c2)CC1	nt	i	i	nt	i	i
Cc1ccc2sc(-c3ccc(NC(=O)c4cc(-n5cnnc5)ccc4Cl)cc3)nc2c1	i	i	i	i	11	i
SMILES	GAA850 FXN act	hcDAF-12 act	DAX1 inh-1	DAX1 inh-2	hgDAF-12 ag	ssDAF-12 act
CC(C)(C)OC(=O)N1CCC(N[C@@H](Cc2ccccc2)C(=O)NCCc2c[nH]c3ccccc23)(C(=O)NC2CCCCC2)CC1	nt	i	nt	nt	i	i
O=C(NCCc1ccccc1)c1nc2ncccn2n1	i	i	i	i	i	i
COC(=O)[C@H](CC(C)C)N(CCc1cn(Cc2ccccc2)nn1)S(=O)(=O)c1ccc(F)cc1Br	nt	i	i	nt	i	i
COC(=O)c1ccc(C(=O)NC(=S)Nc2nc3c(s2)CCCC3)cc1	i	6.2	i	i	i	i
CN1C2=C(C(=O)CC(C)(C)C2)C(c2cccs2)C2=C1CC(C)(C)CC2=O	i	i	i	5.3	i	i
CC(=O)c1cccc(NC(=S)NC(=O)c2ccccc2)c1	i	i	i	i	12	i
CCn1c2ccccc2c2cc(NC(=O)COC(=O)c3cc(F)ccc3C)ccc21	nt	i	i	nt	i	i
Cn1nccc1C(=O)Nc1sc2c(c1C#N)CCCC2	i	i	4.3	i	i	i
NC(=O)N/N=C/c1sc(N2CCCCC2)nc1-c1cccs1	i	i	i	i	12	i
COc1ccc(-c2csc(=Nc3c(C)n(C)n(-c4ccccc4)c3=O)n2C(C)(C)C)cc1	i	i	i	i	i	i
CCc1cc(CNC(=O)CCc2nnc(CCCc3ccccc3)o2)on1	i	i	i	i	13.0	i
COc1cc(/C=C2\SC(=S)N(CC(=O)O)C2=O)ccc1OC(=O)c1ccco1	i	i	i	i	i	i
O=C(NCCc1ccccc1)c1cccs1	i	i	i	i	11	i
O=[N+]([O-])c1ccc2nc(-c3ccccc3)n(OCc3ccc(Cl)cc3)c2c1	i	i	i	i	i	i
COC[C@H]1CCCN1c1ccc2c(c1)O[C@H]1CCN(C1)S2(=O)=O	nt	i	i	nt	i	i
CSc1nnc2c(n1)c(C)nn2-c1ccc(C)cc1	i	i	i	i	i	1.3
O=C(CCc1ccccc1)Nc1ccc2ccccc2n1	i	i	i	i	12	i
CCCCOC(=O)Nc1nnc(C(C)C)s1	i	i	i	5.7	11	i
COc1ccc(Cc2c(C)nc(N)nc2Cl)cc1	i	i	i	i	i	1.7
CCOC(=O)c1cn2nc(Oc3ccc(C(=O)OC)cc3)ccc2n1	i	i	i	i	i	i
COCc1cc(=O)n2c([nH]c3ccccc32)c1C#N	i	i	i	i	i	1.2
Cc1ccc(O)c(C(C)c2c[nH]c3ccccc23)c1 (stereo unspecified)	nt	i	i	nt	i	i
O=S1(=O)c2ccc(Br)cc2OC[C@H](Cc2ccccc2)N1Cc1cn(Cc2ccc(Cl)cc2)nn1	nt	i	i	nt	i	i
N#Cc1cccc(C=C(C(=O)c2ccccc2)c2ccccc2)c1	nt	i	i	nt	i	i
Cc1cccc(NC(=O)c2ccc3c(c2)OCCO3)c1C	i	i	i	i	12	i
SMILES	GAA850 FXN act	hcDAF-12 act	DAX1 inh-1	DAX1 inh-2	hgDAF-12 ag	ssDAF-12 act
CSc1ccccc1NC(=O)COC(=O)c1c[nH]c(=O)[nH]c1=O	i	i	i	5.5	i	i
CCCCC(=O)Nc1nc2ccc(C(=O)OC)cc2s1	i	i	i	i	11	i
CCOC(=O)c1cn2nc(Oc3ccc(NC(C)=O)cc3)ccc2n1	i	i	i	4.9	i	i
O=C(Nc1ccc(N2C(=O)[C@@H]3[C@H](C2=O)[C@@H]2C=C[C@H]3C2)c(Cl)c1)c1ccccn1	nt	i	nt	nt	12	i
CCOC(=O)c1c(NC(=S)NCc2ccccc2)sc2c1CCN(C(=O)OCC)C2	i	i	i	6.0	i	i
CN(C)C(CNC(=O)CCc1nc2ccccc2s1)c1ccccc1 (stereo unspecified)	i	i	i	5.5	i	i
CCn1c2ccccc2c2cc(C=Nn3c(-c4ccccc4C)n[nH]c3=S)ccc21	nt	i	i	nt	i	i
Cc1ccccc1N1CC(O)(c2cccs2)[N+]2=C1CCCC2 (stereo unspecified)	i	i	i	i	i	1.8
